Assay results taken from PubChem BioAssay AID743314 (Broad Institute, 2014).
Entries with a potency or affinity are not part of this list. Inconclusive results are not listed. Calls of active or inactive are those of the source.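 Rule for the calls: active = fitted half-maximal concentration no higher than twice the top tested dose, in every repeat run; inconclusive = repeat runs disagree, poor fit, or flat partial inhibition; inactive = the rest.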

These molecules were tested against Endoplasmic reticulum aminopeptidase 1 (Homo sapiens) (UniProt Q9NZ08) (assay: ERAP1 aminopeptidase inhibitors, dose response, biochemical, cherry-pick, set 2, plate reader (AID 743314;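 note: 0% = neutral control wells and -100% = L-leucinethiol positive control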)). Conditions: Recombinant ERAP1, Leu-AMC fluorescence, 60 min; series mostly up to 11 µM; activity change, negative = inhibition: at the top concentration.
Endoplasmic reticulum aminopeptidase 1 (Homo sapiens), sequence (Q9NZ08 whole entry, looked up): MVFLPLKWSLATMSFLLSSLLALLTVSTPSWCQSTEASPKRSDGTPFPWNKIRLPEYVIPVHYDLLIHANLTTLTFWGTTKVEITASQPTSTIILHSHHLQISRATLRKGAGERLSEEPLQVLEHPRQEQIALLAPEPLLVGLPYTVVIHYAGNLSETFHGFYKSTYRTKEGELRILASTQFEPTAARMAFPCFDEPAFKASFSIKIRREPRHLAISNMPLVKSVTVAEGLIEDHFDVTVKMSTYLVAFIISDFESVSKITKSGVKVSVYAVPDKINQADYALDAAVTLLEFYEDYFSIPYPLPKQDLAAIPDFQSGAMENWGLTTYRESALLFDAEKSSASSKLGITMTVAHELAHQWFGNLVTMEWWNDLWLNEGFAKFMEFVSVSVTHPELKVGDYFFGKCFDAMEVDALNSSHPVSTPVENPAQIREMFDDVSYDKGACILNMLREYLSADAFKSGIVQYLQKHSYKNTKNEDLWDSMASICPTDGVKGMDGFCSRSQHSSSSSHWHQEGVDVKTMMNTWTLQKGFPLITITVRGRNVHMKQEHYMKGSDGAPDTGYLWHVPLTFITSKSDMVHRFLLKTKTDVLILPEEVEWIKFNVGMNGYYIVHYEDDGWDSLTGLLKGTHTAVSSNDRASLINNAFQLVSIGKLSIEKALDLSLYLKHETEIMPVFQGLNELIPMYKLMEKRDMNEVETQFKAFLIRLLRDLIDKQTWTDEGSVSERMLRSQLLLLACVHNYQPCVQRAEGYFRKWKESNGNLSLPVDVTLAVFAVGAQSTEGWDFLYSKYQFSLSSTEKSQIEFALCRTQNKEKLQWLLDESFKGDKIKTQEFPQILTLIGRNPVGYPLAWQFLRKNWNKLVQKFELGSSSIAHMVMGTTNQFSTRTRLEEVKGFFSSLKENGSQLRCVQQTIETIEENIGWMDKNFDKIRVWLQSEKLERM

Activity change, negative = inhibition, inactive:
c1ccc(Nc2nc(NCC3CCCO3)c3ccccc3n2)cc1 (stereo not given) 38.2%, Cc1cccc(NC(=O)Nc2ccc3c(c2)C(=O)N(C)[C@H]2CC[C@H](CC(=O)O)O[C@H]2CO3)c1 28.6%, CCOc1ccccc1-n1nnnc1SCC(=O)NC(=O)Cc1ccccc1 -3.38%, C[C@H]1CN([C@@H](C)CO)C(=O)c2cccc(NC(=O)Nc3ccc(F)cc3)c2O[C@@H]1CN(C)C(=O)Nc1ccc2c(c1)OCO2 51%, CCOCc1c(C(=O)Nc2ccc(OC)nc2)oc2ccccc12 1.18%, COc1ccc2c3c([nH]c2c1)[C@H](CO)N(CC1CC1)CC31CCN(C(=O)c2ccccc2F)CC1 30.8%, CN1c2ccc(-c3ccccc3)cc2[C@H]2[C@H](CCN2C(=O)c2ccccc2)[C@@H]1CO 34.8%, C[C@H]1CN([C@@H](C)CO)C(=O)c2cc(NC(=O)CCN3CCOCC3)ccc2O[C@@H]1CN(C)S(=O)(=O)c1ccccc1 22.3%, COc1ccc(NC(=O)N[C@@H]2CC[C@@H](CCn3cc(-c4ccc(F)cc4)nn3)O[C@H]2CO)cc1 32.5%, Cc1ccc(S(=O)(=O)c2cc3ccc(O)cc3oc2=O)cc1C 315% [at 5.6 µM], O=C(O)c1ccccc1NS(=O)(=O)c1cccc(NS(=O)(=O)c2cc(Br)ccc2Br)c1 -22.3%, CC(C)NC(=O)N[C@@H]1CC[C@@H](CCNS(=O)(=O)c2ccc(Cl)cc2)O[C@@H]1CO 7.37%, COc1ccc(NC(=O)Nc2ccc3c(c2)C(=O)N([C@@H](C)CO)C[C@H](C)[C@H](CN(C)Cc2ccc(C(=O)O)cc2)OCCCC[C@H](C)O3)cc1 48.4%, C[C@@H]1CN([C@@H](C)CO)C(=O)c2cc(-c3ccc(F)cc3)cnc2O[C@@H]1CN(C)CC1CCCCC1 20.9%, O=S(=O)(Nc1cccc(-c2cn3c(n2)SCC3)c1)c1ccccc1 -4.83%, CC(Sc1nnc(-c2cccnc2)n1C)C(=O)N1CCOCC1 (stereo not given) -6.46%, COc1ccccc1-c1cn(CC[C@H]2CC[C@H](NS(=O)(=O)c3ccccc3C)[C@@H](CO)O2)nn1 20.2%, CCn1c(SCC(=O)NC2CCCCC2)nc2ccccc2c1=O -8.12%, Cc1cc(C)n2nc(C(=O)Nc3ccc(N4CCOCC4)cc3)nc2n1 -17.4%, CCCCC1CCC(C(=O)OC(C)C(=O)Nc2ccc(NC(C)=O)cc2)CC1 (stereo not given) -2.34%, O=C(CN1CCN(S(=O)(=O)N2CCOCC2)CC1)Nc1ccc(Cl)c(Cl)c1 11.9%, COc1ccc([N+](=O)[O-])cc1NS(=O)(=O)c1cccc(C(=O)O)c1 36.7%, CCOc1ccc(NC(=O)C2CCCN2C(=O)Oc2ccccc2)cc1 (stereo not given) 1.06%, CS(=O)(=O)N(CC(=O)N1CCOCC1)c1cccc(Cl)c1 -6.98%, CN(C)C(=O)c1cccc(-c2ccc3c(c2)[C@@H]2[C@@H](CCN2Cc2nccs2)[C@@H](CO)N3)c1 33.6%
